Measured values taken from PubChem BioAssay.
Calls of active or inactive are those of the source.

Legend:
[1] = system: Plasmodium falciparum Sir2 (PF13_0152, Sir2A); assay: pfSir2 binders on small-molecule microarrays, primary screen, biochemical, small-molecule microarray, 635 nm fluorescence (AID 1098); settings: small-molecule microarray binding, fluorescence 635 nm; higher = more signal;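 note: score merges spot fluorescence intensity with its signal-to-noise ratio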
[2] = small-molecule microarray binders of probe aDKK1, primary screen, biochemical, biotinylated probe, 635/667 nm fluorescence (AID 1099); settings: higher = more signal;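 note: score merges 667nm spot fluorescence with signal to noise across triplicate slides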
[3] = small-molecule microarray binders of probe aCHRDL2, primary screen, biochemical, biotinylated probe, 635/667 nm fluorescence (AID 1100); settings: higher = more signal
[4] = splicing luciferase reporter signal modulators, primary screen, spliceosome inhibition project, cell-based, HEK293, splice +/- reporter (AID 1101); settings: luminescence, 24 h, higher = more signal, called active from +8 up or from −8 down;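 note: HEK293 cells carrying a splicing-competent luciferase reporter gene; test concentration not given here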
[5] = target: Fibroblast growth factor 10 (Homo sapiens) (UniProt O15520); assay: FGF10 binders on small-molecule microarrays, primary screen, biochemical, small-molecule microarray, 635 nm fluorescence (AID 1102); settings: FGF10 binding, fluorescence 635 nm, higher = more signal
[6] = system: glycogen synthase kinase-3 (GSK3A per assay name; protocol says GSK3B); assay: GSK3 binders on small-molecule microarrays, primary screen, biochemical, small-molecule microarray, 635 nm fluorescence, GSK3A (AID 1103); settings: small-molecule microarray binding, fluorescence 635 nm; higher = more signal; note: the record names both GSK3A and GSK3B
[7] = target: Epidermal growth factor receptor (Homo sapiens) (UniProt P00533); assay: EGFR binders on small-molecule microarrays, primary screen, biochemical, small-molecule microarray, 635 nm fluorescence (AID 1104); settings: EGFR binding, higher = more signal;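 note: score merges 667 nm emission intensity with spot signal to noise over triplicate slides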
[8] = target: Follistatin-related protein 3 (Homo sapiens) (UniProt O95633); assay: FSTL3 binders on small-molecule microarrays, primary screen, biochemical, small-molecule microarray, 635 nm fluorescence (AID 1105); settings: FSTL3 binding, higher = more signal;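 note: score merges emission near 667 nm and signal to noise per printed spot across three slides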
[9] = target: Dickkopf-related protein 1 (Homo sapiens) (UniProt O94907); assay: DKK1 binders on small-molecule microarrays, primary screen, biochemical, small-molecule microarray, 635 nm fluorescence scan (AID 1106); settings: DKK1 binding, higher = more signal;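 note: score merges emission near 667 nm with signal to noise over three replicate slides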
[10] = system: Inhibin beta A chain (activin A); assay: INHBA (activin A) binders on microarrays, primary screen, biochemical, small-molecule microarray, 635 nm fluorescence scan (AID 1107); settings: small-molecule microarray binding, higher = more signal;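 note: mouse activin A protein probed at 4.33 µg/mL on printed slides; score merges bound-protein fluorescence near 667 nm with spot signal-to-noise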
[11] = system: Human papillomavirus type 1a protein E7 (residues 44-93); assay: HPV1a E7 fragment binders on microarrays, primary screen, biochemical, small-molecule microarray, residues 44-93, 635 nm fluorescence (AID 1108); settings: small-molecule microarray binding, fluorescence 635 nm; higher = more signal;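 note: E7 fragment applied at 1 µg/mL in TBST for 1 h at 4 C; score combines spot fluorescence with its signal to noise ratio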
[12] = modulators of HCV replicon luciferase signal, primary screen, HCV replication inhibitor project, Huh7 cells, luciferase reporter (AID 1109); settings: 48 h, higher = more signal;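 note: huh7 hepatoma cells harbouring a luciferase neomycin HCV replicon reporter; luciferase luminescence as measure of HCV replicon replication; test concentration not given here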
[13] = target: Left-right determination factor 2 (Homo sapiens) (UniProt O00292); assay: LEFTY2 binders on small-molecule microarrays, primary screen, biochemical, small-molecule microarray, 635 nm fluorescence scan (AID 1110); settings: LEFTY2 binding, higher = more signal
[14] = target: Calmodulin-1 (Homo sapiens) (UniProt P0DP23); assay: CALM1 binders on microarrays, EGTA buffer, profiling panel, biochemical, small-molecule microarray, Cy5-labelled CALM1 (AID 1111); settings: Cy5-CALM1 binding fluorescence, higher = more signal;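 note: labelled calmodulin applied in Tris saline Tween buffer holding calcium plus EGTA and DTT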
[15] = target: Calmodulin-1 (Homo sapiens) (UniProt P0DP23); assay: calcium-bound CALM1 binders on microarrays, profiling panel, artefact control for SMM control-protein annotation, biochemical, small-molecule microarray, Cy5-labelled CALM1, plus calcium (AID 1112); settings: Cy5-CALM1 binding fluorescence, higher = more signal;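 note: score merges spot fluorescence with signal to noise from triplicate slides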
[16] = small-molecule microarray binders of probe aWnt5a, primary screen, biochemical, biotinylated probe, 635/667 nm fluorescence (AID 1113); settings: higher = more signal;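 note: score merges 667 nm fluorescence intensity with signal-to-noise per printed feature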
[17] = small-molecule microarray binders of probe aShh, primary screen, biochemical, biotinylated probe, 635/667 nm fluorescence (AID 1114); settings: higher = more signal;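 note: probe is biotin-labelled aShh protein from a stem cell growth factor screen; measures binding of labelled protein to compounds printed on the slide; score merges feature fluorescence at 667 nm with signal-to-noise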
[18] = small-molecule microarray binders of probe aNog, primary screen, biochemical, biotinylated probe, 635/667 nm fluorescence (AID 1115); settings: higher = more signal;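 note: probe is biotinylated aNog protein used at 0.15 µg/mL for 1 h at 4 C; z-score combines 667 nm fluorescence of each spot with its signal to noise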
[19] = target: Torsin-1A-interacting protein 1 (Homo sapiens) (UniProt Q5JTV8); assay: LAP1 binders from COS7 cell lysate, primary screen, small-molecule microarray, 635/667 nm fluorescence (AID 1116); settings: COS7-hLAP1 lysate binding, 635 nm fluorescence, higher = more signal
[20] = target: Alpha-bungarotoxin (Bungarus multicinctus) (UniProt P60615); assay: alpha-bungarotoxin binders on microarray, profiling panel, artefact control for SMM control protein annotation, biochemical, small-molecule microarray, Alexa647 label, 635/667 nm fluorescence (AID 1117); settings: alpha-BTX-A647 binding fluorescence, higher = more signal
Alpha-bungarotoxin (Bungarus multicinctus), sequence (P60615 whole entry, looked up): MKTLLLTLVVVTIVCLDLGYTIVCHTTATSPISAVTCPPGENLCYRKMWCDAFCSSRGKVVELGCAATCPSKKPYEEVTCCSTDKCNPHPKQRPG

Epidermal growth factor receptor (Homo sapiens), sequence (P00533 whole entry, looked up): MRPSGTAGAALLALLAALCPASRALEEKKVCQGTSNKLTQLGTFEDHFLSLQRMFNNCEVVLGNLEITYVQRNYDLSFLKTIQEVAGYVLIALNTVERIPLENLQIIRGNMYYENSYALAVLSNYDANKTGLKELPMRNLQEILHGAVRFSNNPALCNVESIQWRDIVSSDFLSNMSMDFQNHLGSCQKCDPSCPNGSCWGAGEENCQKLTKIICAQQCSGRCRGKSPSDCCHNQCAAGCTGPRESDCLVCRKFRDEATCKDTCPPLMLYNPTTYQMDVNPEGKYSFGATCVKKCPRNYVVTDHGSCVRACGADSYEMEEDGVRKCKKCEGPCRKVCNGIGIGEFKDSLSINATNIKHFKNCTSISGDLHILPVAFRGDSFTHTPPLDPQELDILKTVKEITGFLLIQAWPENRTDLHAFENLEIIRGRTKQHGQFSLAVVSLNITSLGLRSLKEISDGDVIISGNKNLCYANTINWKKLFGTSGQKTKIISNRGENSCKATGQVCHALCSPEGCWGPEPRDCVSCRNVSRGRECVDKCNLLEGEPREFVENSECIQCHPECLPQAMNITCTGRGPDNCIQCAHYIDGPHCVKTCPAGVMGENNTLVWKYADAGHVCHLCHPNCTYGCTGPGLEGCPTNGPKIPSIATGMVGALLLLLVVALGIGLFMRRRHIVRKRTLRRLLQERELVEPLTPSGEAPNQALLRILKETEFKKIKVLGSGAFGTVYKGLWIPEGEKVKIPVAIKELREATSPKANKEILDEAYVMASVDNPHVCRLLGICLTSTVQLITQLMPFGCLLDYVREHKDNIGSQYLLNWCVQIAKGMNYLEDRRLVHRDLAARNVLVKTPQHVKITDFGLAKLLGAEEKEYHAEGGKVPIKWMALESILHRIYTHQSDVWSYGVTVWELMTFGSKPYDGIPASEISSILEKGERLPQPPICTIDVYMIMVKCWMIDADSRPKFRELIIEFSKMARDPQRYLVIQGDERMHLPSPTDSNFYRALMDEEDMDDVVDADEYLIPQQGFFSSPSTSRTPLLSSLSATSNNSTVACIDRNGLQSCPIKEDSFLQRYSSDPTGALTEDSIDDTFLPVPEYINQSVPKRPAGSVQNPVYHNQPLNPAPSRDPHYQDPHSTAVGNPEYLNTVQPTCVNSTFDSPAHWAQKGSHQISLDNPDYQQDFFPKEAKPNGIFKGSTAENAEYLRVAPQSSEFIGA
Torsin-1A-interacting protein 1 (Homo sapiens), sequence (Q5JTV8 whole entry, looked up): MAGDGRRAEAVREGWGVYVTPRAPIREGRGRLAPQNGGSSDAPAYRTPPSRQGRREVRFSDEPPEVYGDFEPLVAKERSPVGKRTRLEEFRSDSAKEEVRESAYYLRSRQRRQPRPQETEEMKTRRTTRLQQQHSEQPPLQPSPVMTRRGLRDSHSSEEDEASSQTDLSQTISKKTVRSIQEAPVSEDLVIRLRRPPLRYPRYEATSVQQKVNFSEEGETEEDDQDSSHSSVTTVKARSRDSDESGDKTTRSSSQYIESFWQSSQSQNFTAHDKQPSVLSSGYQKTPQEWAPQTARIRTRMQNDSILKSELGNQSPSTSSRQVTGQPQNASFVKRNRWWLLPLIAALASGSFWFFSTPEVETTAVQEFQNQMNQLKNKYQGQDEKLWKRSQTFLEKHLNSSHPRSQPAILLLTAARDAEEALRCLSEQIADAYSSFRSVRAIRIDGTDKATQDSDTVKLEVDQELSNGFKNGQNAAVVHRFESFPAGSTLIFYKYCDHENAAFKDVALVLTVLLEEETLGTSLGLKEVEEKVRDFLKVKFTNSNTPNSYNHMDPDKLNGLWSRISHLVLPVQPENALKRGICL
Dickkopf-related protein 1 (Homo sapiens), sequence (O94907 whole entry, looked up): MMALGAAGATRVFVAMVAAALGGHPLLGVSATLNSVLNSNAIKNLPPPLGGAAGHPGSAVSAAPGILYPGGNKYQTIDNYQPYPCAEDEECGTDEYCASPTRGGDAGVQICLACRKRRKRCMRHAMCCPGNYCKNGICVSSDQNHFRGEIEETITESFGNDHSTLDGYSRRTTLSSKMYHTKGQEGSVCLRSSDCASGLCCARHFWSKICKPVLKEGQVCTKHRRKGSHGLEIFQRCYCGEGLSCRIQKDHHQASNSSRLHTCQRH
Left-right determination factor 2 (Homo sapiens), sequence (O00292 whole entry, looked up): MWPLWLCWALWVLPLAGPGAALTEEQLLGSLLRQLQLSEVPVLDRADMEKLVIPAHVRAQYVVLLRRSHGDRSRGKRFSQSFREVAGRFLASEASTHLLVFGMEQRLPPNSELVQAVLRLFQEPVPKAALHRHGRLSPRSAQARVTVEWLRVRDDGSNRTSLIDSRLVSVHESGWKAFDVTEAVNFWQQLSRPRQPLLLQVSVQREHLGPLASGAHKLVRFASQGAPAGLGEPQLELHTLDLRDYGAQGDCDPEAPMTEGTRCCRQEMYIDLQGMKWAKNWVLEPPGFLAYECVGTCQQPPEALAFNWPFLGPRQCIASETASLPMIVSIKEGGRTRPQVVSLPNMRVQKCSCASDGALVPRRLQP
Fibroblast growth factor 10 (Homo sapiens), sequence (O15520 whole entry, looked up): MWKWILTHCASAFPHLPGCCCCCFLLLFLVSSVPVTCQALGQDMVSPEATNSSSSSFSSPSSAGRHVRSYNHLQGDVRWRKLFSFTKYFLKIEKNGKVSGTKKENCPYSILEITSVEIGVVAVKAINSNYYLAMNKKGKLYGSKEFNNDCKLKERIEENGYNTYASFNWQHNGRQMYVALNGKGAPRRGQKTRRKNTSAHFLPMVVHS
Follistatin-related protein 3 (Homo sapiens), sequence (O95633 whole entry, looked up): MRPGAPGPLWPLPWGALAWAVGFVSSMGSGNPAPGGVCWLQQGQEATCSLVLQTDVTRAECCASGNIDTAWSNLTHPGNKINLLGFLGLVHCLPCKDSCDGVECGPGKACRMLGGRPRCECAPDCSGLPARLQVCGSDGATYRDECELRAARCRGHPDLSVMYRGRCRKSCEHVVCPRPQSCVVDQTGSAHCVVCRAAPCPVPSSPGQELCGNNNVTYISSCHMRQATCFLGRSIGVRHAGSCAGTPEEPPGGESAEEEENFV

| Compound | composite z-score [1] | composite z-score [2] | composite z-score [3] | z-score [4] | composite z-score [5] | composite z-score [6] | composite z-score [7] | composite z-score [8] | composite z-score [9] | composite z-score [10] | composite z-score [11] | z-score [12] | composite z-score [13] | composite z-score [14] | composite z-score [15] | composite z-score [16] | composite z-score [17] | composite z-score [18] | composite z-score [19] | composite z-score [20] |
| --- | --- | --- | --- | --- | --- | --- | --- | --- | --- | --- | --- | --- | --- | --- | --- | --- | --- | --- | --- | --- |
| CCCN1C(=O)[C@@]2(c3ccc([N+](=O)[O-])cc3)CC(=O)N(C3CCCCC3)[C@@H]2c2ccc(CO)cc21 | 0.219 | 0.27 | -0.12 | -0.237 (inactive) | 0.453 | 0.478 | 0.121 | 0.41 | 1.2 | 0.898 | 0.202 | -0.136 | 0.445 | -0.0766 | -0.567 | -0.18 | -0.225 | -0.0165 | -0.349 | -0.171 |
| O=C1OCC=C[C@H]2OC34C=CCN(Cn5nnc6ccccc65)C(=O)[C@H]3N(CCO)C(=O)[C@@H]4[C@@H]12 (stereo not given in full) | 0.101 | -0.0279 | 0.329 | 1.15 (inactive) | -1.33 | -1.02 | -1.09 | -1.35 | -1.71 | -0.0812 | 0.316 | -0.105 | -1.41 | -0.157 | 0.62 | -0.148 | -0.0192 | 0.0963 | -0.0193 | -2.05 |
| COC(=O)C1=CC(CCCO)=CC(c2ccc(CN3CCCC3)cc2)N(C)C=C1C(=O)OC (stereo not given) | 1.65 | 0.629 | 0.549 | 0.657 (inactive) | 0.883 | -0.302 | -0.138 | 0.345 | -0.36 | 0.861 | 1.3 | -0.979 | 0.0465 | 1 | 0.316 | 0.002 | 0.582 | 0.776 | 1.66 | 0.57 |
| C=C[C@H](C)[C@@H](OC(=O)Nc1ccc(SC)cc1)c1ccc(OCCO)cc1 | 1.11 | -0.189 | 0.529 | -1.36 (inactive) | 1.02 | 0.321 | -0.359 | 0.379 | -0.395 | 0.246 | 1.3 | -0.931 | -0.396 | 0.19 | 0.601 | -0.0792 | -0.0643 | 0.958 | 0.248 | 0.438 |
| C[C@]1(C(=O)O)c2ccccc2C(=O)N(Cc2cc(C(F)(F)F)cc(C(F)(F)F)c2)[C@H]1c1ccc(CO)cc1 | -0.822 | 0.324 | 0.55 | 0.487 (inactive) | -0.04 | -0.25 | -0.641 | 0.142 | 0.123 | 0.41 | 0.966 | 1.07 | -0.255 | -0.076 | -1.16 | -0.145 | -0.214 | 0.081 | -0.0827 | 0.764 |
| C=CCNC(=O)[C@@H]1[C@H]2C(=O)O[C@H](c3ccccc3)[C@H](c3ccccc3)N2[C@H](c2ccc(O)cc2)[C@@]12C(=O)N(C(=O)OCCOC)c1ccc(C#CCC(C(=O)OC)C(=O)OC)cc12 | 0.533 | -0.0333 | 0.0912 | 0.942 (inactive) | 1.17 | 0.611 | 0.408 | 1 | 0.493 | 0.273 | 1.39 | -0.598 | 0.434 | 0.635 | 0.0394 | -0.001 | 0.151 | -0.1 | 1.42 | 1.11 |
